Screening results deposited in PubChem BioAssay by National Center for Advancing Translational Sciences (NCATS).
Nrf2 block – inhibitors of Nrf2 signaling | A549 ARE-Fluc reporter, luciferase luminescence, 18-24 h | Potency, µM (top dose mostly 46 µM), without a hit: top-dose activity change, negative = inhibition, most hits filed as inhibitors | 360,000 tested, 2.1% active | AID 504444; further: on the % scale 0 is the no-effect control and ±100 the full control effect; nearly all actives have a fitted effect of over 60% in size
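Quantitative HTS in A549 cells stably bearing an antioxidant response element-firefly luciferase construct. Inhibition of Nrf2-driven transcription was scored by luminescence after 18-24 h of compound exposure at 37 °C.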
A549 viability – counter-screen for Nrf2 inhibitors: cytotoxicity in A549 cells; A549 ARE-Fluc cells, CellTiter-Fluor viability, 18-24 h; Potency, µM (highest dose often 46 µM), without a hit: at the top dose activity change, negative = cytotoxicity, hits mostly inhibitors; 390,000 tested, 0.16% active; AID 504648; further: on the % scale 0 is the no-effect control and ±100 the full control effect
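Cytotoxicity counterscreen: CellTiter-Fluor fluorescence was measured in A549 ARE_Fluc cells after 18-24 h of compound exposure in a concentration series. The subsequent BugLite luminescent read reports ARE-luciferase activity.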
ELG1 DNA repair – inhibitors of ELG1-dependent DNA repair in HEK293T cells. 330,000 tested, 2.3% active. HEK293T ELG1-luciferase reporter, luminescence, 16 h; DNA damage induced by 5-fluorouridine. Potency, µM (highest dose often 46.1 µM), for the others: at the top dose activity change, negative = inhibition, most hits filed as inhibitors; further: on the % scale 0 is the no-effect control and ±100 the full control effect; nearly all actives have a fitted effect of over 55% in size
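Reporter activity after DNA damage by 5-fluorouridine is monitored. Compound-treated cells incubate 16 hr at 37 °C, then ONE-Glo is added for 30 min before luminescence reading.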
Nrf2 activator – activates Nrf2 signaling; AREc32 ARE-luciferase reporter (MCF7-derived line), luminescence, 24 h; Potency, µM (top dose mostly 46.1 µM), without a hit: at the top dose activation, most hits filed as activators; 410,000 tested, 0.31% active; AID 624171; further: % of control where 0% means no effect; nearly all actives have a fitted effect of over 65% in size
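AREc32 cells carrying an ARE-driven firefly luciferase, 1000 cells/well in OPTI-MEM with 5% FBS, dosed after overnight attachment and incubated 24 hr at 37 deg C. Steady-Glo luminescence read after 30 min at RT.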
* = called active by the depositor. Shown are actives, neighbours in structure and some others; about 3.7% of the full set was active somewhere. The call rests on the fitted dose curve; in most records, active means well fitted curve in the direction sought with a large enough effect; inconclusive means small, poorly fitted or top-dose-only effect, or another doubt; inactive means no such curve, though single readings can be large; an effect the other way counts as inactive or inconclusive. Potency means the concentration at half of the fitted maximal effect.

CCc1cnc2c(c1SCc1cc(OC)cc(OC)c1)c(=O)n(C)c(=O)n2C was read as A549 viability 10.5% and Nrf2 activator 1.9%.
For Cc1nc(N)nc(Nc2ccc(C#N)cc2)c1Br the results were Nrf2 block 0.6%, A549 viability 3.5%, ELG1 DNA repair 11.3% and Nrf2 activator 1.9%.
CCCc1nnc(NC(=O)Cc2coc3c(C)c(C)ccc23)s1 was read as Nrf2 block 5.3%, A549 viability -0.1% and Nrf2 activator -0.3%.
COc1ccccc1NC(=O)Cn1c(SCC(=O)N(C)c2ccccc2)nc2ccccc21 was read as A549 viability 0.9% and Nrf2 activator 4.2%.
Screening N#Cc1ccsc1NC(=O)CSc1ncnc2ccccc12 returned Nrf2 block inconclusive, A549 viability 8.5%, ELG1 DNA repair -9.2% and Nrf2 activator 12.6µM*.
`O=C(CN1CCN(Cc2ccccc2)CC1)Nc1cccc(Cl)c1Cl` gave Nrf2 activator -0.4%.
Screening CCOc1ccc(OCC)c(NC(=O)CSc2nc3c(c(=O)n(C)c(=O)n3C)n2C(C)C)c1 returned Nrf2 block 16.4µM*, A549 viability -9.4%, ELG1 DNA repair 11.6µM* and Nrf2 activator 4.2%.
COc1ccc(-c2[nH]c(-c3ccc(F)cc3)nc2SCC(=O)NCc2ccco2)cc1OC was read as Nrf2 block -14.8%, A549 viability 11.9%, ELG1 DNA repair 18.4µM* and Nrf2 activator 0.7%.
For O=C(Cn1ncc(Cl)c(Cl)c1=O)N1CCc2ccccc21 the results were Nrf2 block -7.3%, A549 viability 2.2%, ELG1 DNA repair inconclusive and Nrf2 activator inconclusive.
For CCOC(=O)C1=NN(C(C)=O)C2(CC(=O)N(c3cccc(C)c3)C2=O)C1 (stereo not drawn) the results were Nrf2 block 4.8%, A549 viability 0.4%, ELG1 DNA repair -2.5% and Nrf2 activator -0.4%.
`CC(=O)N1c2ccc(S(=O)(=O)N3CCC(C(=O)Nc4ccc(C)cn4)CC3)cc2CC1C` (stereo not drawn) gave Nrf2 block 14.6µM*, A549 viability -9.7%, ELG1 DNA repair inconclusive and Nrf2 activator 0.4%.
For CCn1c(SCC(=O)NC2CCCC2)nc2c(c1=O)SCC2 the results were Nrf2 activator 0.2%.
Screening CC(=O)Nc1cccc(C(=O)OCC(=O)NC(=O)C2CCCCC2)c1 returned Nrf2 block 8.5% and A549 viability 6.0%.
`CCOc1ccc2[nH]cc(C(=O)NCc3ccccc3)c(=O)c2c1` gave Nrf2 block 13µM*, A549 viability -12.0%, ELG1 DNA repair inconclusive and Nrf2 activator 0.0%.
CC(=O)Nc1ccc(Nc2nc(C)c([N+](=O)[O-])c(Nc3ccccc3)n2)cc1 was read as Nrf2 block 16.4µM*, A549 viability inconclusive, ELG1 DNA repair 14.6µM* and Nrf2 activator 3.1%.
Screening O=C(COc1cccnc1[N+](=O)[O-])Nc1cccc2ccccc12 returned Nrf2 block -11.2%, A549 viability -4.3%, ELG1 DNA repair 3.8% and Nrf2 activator 5.62µM*.
Screening CCCCC(=O)N1C/C=C\C(c2ccc(OC)cc2)N(Cc2ccc(F)cc2)C(=O)C1Cc1ccccc1 (stereo not drawn) returned Nrf2 block 23.1µM* and A549 viability -20.6%.
CCOC(=O)c1cc(-c2ccc3c(c2)OCCO3)nc2c1c(C)nn2CCC#N was read as Nrf2 block 20.6µM*, A549 viability -1.0%, ELG1 DNA repair 6.51µM* and Nrf2 activator 0.3%.
Screening CCOc1ccc(-n2nc(CO)c(C(=O)NCc3cccs3)n2)cc1 returned Nrf2 block 3.2%, A549 viability 0.4% and Nrf2 activator 5.5%.
Screening CCCCNC(=O)c1cn(-c2ccc(OCC)cc2)c(=O)c2cc(OC)c(OC)cc12 returned Nrf2 block inconclusive, A549 viability -10.0%, ELG1 DNA repair 23.1µM* and Nrf2 activator -0.5%.
Screening NC(=O)C1CCN(c2oc(-c3ccc(F)cc3)nc2S(=O)(=O)c2ccccc2)CC1 returned Nrf2 block 3.9%, A549 viability -2.0%, ELG1 DNA repair inconclusive and Nrf2 activator -0.7%.
Screening CC(C)OC(=O)/C(=C/c1ccc2c(c1)c1ccccc1n2C)NC(=O)c1ccccc1 returned Nrf2 block -19.7%, A549 viability -12.3%, ELG1 DNA repair 20.6µM* and Nrf2 activator 6.2%.
For O=C(c1ccccn1)N1CCCC(N2CCN(c3ccc(F)cc3)CC2)C1 (stereo not drawn) the results were Nrf2 block 9.9%, A549 viability -1.2%, ELG1 DNA repair 27.5% and Nrf2 activator -0.2%.
`O=C1C(SCCO)=C(SCCO)C(=O)c2ccccc21` gave Nrf2 block 25.9µM*, A549 viability inconclusive, ELG1 DNA repair inconclusive and Nrf2 activator -4.2%.
Screening COc1ccc(NC(C)=O)cc1NC(C)c1nc2sc(C)c(C)c2c(=O)[nH]1 (stereo not drawn) returned Nrf2 block -4.3%, A549 viability -2.0%, ELG1 DNA repair 20.6µM* and Nrf2 activator 0.6%.
`CN1CCN(Cc2cc(Cl)c3cccnc3c2OC(=O)c2cccs2)CC1` gave Nrf2 block 2.2%, A549 viability -16.5%, ELG1 DNA repair inconclusive and Nrf2 activator 25.4%.
COc1cc(CCNC2=CC(=O)c3ncccc3C2=O)ccc1O was read as Nrf2 block 13µM*, A549 viability 16.4µM* and Nrf2 activator -2.8%.
For Cn1nnnc1Sc1ncnc2scc(-c3cccc(Cl)c3)c12 the results were Nrf2 block 23.1µM* and A549 viability -17.6%.
`O=C(CCCN1C(=O)/C(=C/c2ccccc2Cl)SC1=S)NNC(=O)c1ccccc1` gave Nrf2 block 20.6µM*, A549 viability -12.2%, ELG1 DNA repair -15.9% and Nrf2 activator 0.0%.
CCCNS(=O)(=O)c1ccc(N2CCCC2=O)c([N+](=O)[O-])c1 was read as Nrf2 block 26.7%, A549 viability -4.2%, ELG1 DNA repair -4.3% and Nrf2 activator -0.2%.
`Cc1ccccc1S(=O)(=O)Cc1ccc(C(=O)N2CCN(c3ccc(F)cc3)CC2)o1` gave Nrf2 block inconclusive, ELG1 DNA repair inconclusive and Nrf2 activator -0.1%.
`COc1ccc(NC(=S)Nc2ccccn2)cc1` gave Nrf2 block inconclusive, A549 viability -1.6%, ELG1 DNA repair inconclusive and Nrf2 activator 5.9%.
Screening COc1ccc(O)c(C(=O)c2coc(=N)c(C(=O)Nc3ccc(SC(F)F)cc3)c2)c1 returned Nrf2 block 15.5%, A549 viability 0.4%, ELG1 DNA repair 16.4µM* and Nrf2 activator 3.9%.
For O=C(CCl)NCCCCCCCCCNC(=O)CCl the results were Nrf2 block -13.3%, A549 viability inconclusive, ELG1 DNA repair inconclusive and Nrf2 activator 11.2µM*.
